This note sets out measurements from PubChem BioAssay (NCI).

Assay [1] in a line: NCI Yeast Anticancer Drug Screen. Data for the rad50 strain (AID 155).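 Also: 0% = growth of vehicle-only cultures of the same strain.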 Conditions: S. cerevisiae rad50 strain growth inhibition; at 50.0 µM; stronger effect = higher value. The method, boiled down: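 Readout: growth inhibition relative to vehicle-treated cultures. Compound exposure was carried out in a genetically defined yeast strain deficient in DNA damage repair.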
Assay [2] can be described thus: NCI Yeast Anticancer Drug Screen. Data for the mec2-1 strain (AID 157). The settings on record: S. cerevisiae mec2-1 strain, at 50.0 µM, stronger effect = higher value. The method, boiled down: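 Vehicle-treated cultures served as reference for growth inhibition of compound-exposed mec2-1 yeast.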
Assay [3] can be described thus: NCI Yeast Anticancer Drug Screen. Data for the sgs1 mgt1 strain (AID 161).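 Also: 0% = growth of cultures given vehicle only.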 Conditions: S. cerevisiae sgs1 mgt1 strain, at 50.0 µM, stronger effect = higher value. The method, boiled down:
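Mutant yeast exposed to compound; growth scored against vehicle-only wells.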

Assay [4] in a line: NCI Yeast Anticancer Drug Screen. Data for the cln2 rad14 strain (AID 165).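 Also: 0% = growth equal to vehicle treated cultures.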 The settings on record: S. cerevisiae cln2 rad14 strain, at 50.0 µM, stronger effect = higher value. Summed up: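 Each compound was tested on cln2 rad14 yeast. Inhibition of growth was calculated against vehicle-exposed controls.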
Assay [5] is described as follows: NCI Yeast Anticancer Drug Screen. Data for the bub3 strain (AID 167). Conditions: S. cerevisiae bub3 mutant strain, at 50.0 µM, stronger effect = higher value. The method, boiled down:
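Readout: yeast growth inhibition, expressed relative to vehicle-only wells. The test organism is a mutant strain from a panel with lesions in DNA repair or checkpoint genes.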

The nature of assay [6]: NCI Yeast Anticancer Drug Screen. Data for the mlh1 rad18 strain (AID 175). The settings on record: S. cerevisiae mlh1 rad18 strain growth inhibition; at 50.0 µM; stronger effect = higher value. The method, boiled down:
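Vehicle-treated cultures served as the reference for growth inhibition in a yeast strain carrying DNA damage repair alterations exposed to each compound.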

About 79,000 compounds went through this panel and 15% of them were active in at least one assay; those are over-represented in the sample as a whole. A number with no mark means an inactive call. Active and inactive are the calls of the source. Rule as the data show it: active = growth inhibition above about 70%; inactive = the rest.

For the compound `COc1cc2c(cc1OC)C(=O)C(C1CCCCC1)NC2` (stereo not given), the growth inhibition in assay [1] is 20.7%; in assay [2], 9.85%; in assay [3] it was 8.9%; in assay [4], 0.45%; in assay [5], 16.1%; in assay [6], 30.4%.

Regarding `CCNCC1COc2ccccc2O1` (stereo not given), the growth inhibition in assay [1] was -0.3%; in assay [2], 3%; in assay [3] it was -7%; in assay [4], -15.8%; in assay [5], -4.8%; in assay [6], -1%.

Consider `COC1=CC(=C(\C#N)c2ccc(Cl)cc2)/C=CC/1=N/O`, for which the growth inhibition in assay [1] was 20.1%; in assay [2], 11.6%; in assay [3] it was 3.85%; in assay [4], -7.25%; in assay [5] it was 5.75%; in assay [6] it was 21.9%.

`COc1cc(/C=C/c2ccc(/C=C/c3cc(OC)c(OC)c(OC)c3)cc2)cc(OC)c1OC`: the growth inhibition in assay [1] is 11.2%; in assay [2] it was -5.65%; in assay [3] it was -29.9%; in assay [4] it was 1.8%; in assay [5] it was -8.75%; in assay [6] it was -9.9%.

As for `O=[N+]([O-])c1cccc2c(-c3nccc4c([N+](=O)[O-])cccc34)nccc12`, the growth inhibition in assay [1] was -16.9%; in assay [2], -1.35%; in assay [3] it was -19.4%; in assay [4] it was -21.8%; in assay [5] it was -16.2%; in assay [6] it was -19%.

With `COCCCN1C(=O)C2c3[nH]c4ccccc4c3C3CCC(C(C)(C)C)CC3C2C1=O` (stereo not given), the growth inhibition in assay [1] was 34.9%; in assay [2], 8.55%; in assay [3], 21.9%; in assay [4], 45.4%; in assay [5], 35.1%; in assay [6], 49.5%.

Consider `O=C1C2C3C=CC(C2C(=O)N1COP(=O)(O)O)C1C2C(=O)N(COP(=O)(O)O)C(=O)C2C31` (stereo not given), for which the growth inhibition in assay [1] was 2.1%; in assay [2], 0.3%; in assay [3], 0.95%; in assay [4], 19.1%; in assay [5], -11.2%; in assay [6], -14.1%.

As for `CCOC(=O)C#Cc1ccc(C#CC(=O)OCC)cc1`, the growth inhibition in assay [1] is -0.5%; in assay [2] it was 19.4%; in assay [3] it was 6.45%; in assay [4], -2.95%; in assay [5], 1.95%; in assay [6], 51%.

With `COc1ccccc1/C=C1\CCC(CN(C)C)C1=O` (stereo not given), the growth inhibition in assay [1] was 82.2% (active); in assay [2], 89.5% (active); in assay [3], 91.8% (active); in assay [4], 55.4%; in assay [5] it was 91.1% (active); in assay [6], 92.2% (active).

For `CCOC(=O)C1C/C(C)=C(/C)SCCCS1` (stereo not given), the growth inhibition was 18.8% in assay [1]; 3.2% in assay [2]; -5.5% in assay [3]; 21.1% in assay [4]; 5.05% in assay [5]; -67.2% in assay [6].

For `Cc1nc[nH]c(=O)c1N`, the growth inhibition in assay [1] was 0.55%; in assay [2], -1.75%; in assay [3] it was 9.2%; in assay [4] it was 0.9%; in assay [5], 7.75%; in assay [6] it was -4.85%.

As to `CCCCCCCCCCCCCCCCCC(=O)NCCCNCCCNC(=O)CCCCCCCCCCCCCCCCC`, the growth inhibition in assay [1] was -10.9%; in assay [2] it was -21.4%; in assay [3], -12.2%; in assay [4] it was 7.55%; in assay [5], -17.5%; in assay [6], -13.6%.

Turning to `O=C(O)c1ccc(S(=O)(=O)c2ccccc2[N+](=O)[O-])cc1`, the growth inhibition was -12.9% in assay [1]; -10.3% in assay [2]; -35.8% in assay [3]; -19% in assay [4]; -12.1% in assay [5]; -38.6% in assay [6].

With `CC(=O)OC[C@@H](OC(C)=O)[C@@H](OC(C)=O)[C@H]1OC[C@@H]2C[C@H]([C@H]1OC(C)=O)N(Cc1ccccc1)O2`, the growth inhibition was -18.9% in assay [1]; -13.8% in assay [2]; -7.75% in assay [3]; 4.25% in assay [4]; -9.8% in assay [5]; -0.3% in assay [6].

Consider `CC(=O)NC(Cc1cc(I)c(OC(C)=O)c(I)c1)C(C)=O` (stereo not given), for which the growth inhibition is 5.45% in assay [1]; 7.1% in assay [2]; 0.7% in assay [3]; 14.6% in assay [4]; 4% in assay [5]; -18.4% in assay [6].

In the case of `Clc1ccc2sc3c(c2c1)CCNC3`, the growth inhibition in assay [1] was 2.8%; in assay [2] it was 0.1%; in assay [3], -6.75%; in assay [4] it was -31.4%; in assay [5], -26%; in assay [6], 13.6%.

As for `CCCCCCc1cn([C@H]2C[C@H](O)[C@@H](CO)O2)c(=O)[nH]c1=O`, the growth inhibition was -5.6% in assay [1]; -5.4% in assay [2]; 7.2% in assay [3]; -12.8% in assay [4]; 3% in assay [5]; 9.15% in assay [6].

For the compound `Cc1ccncc1S(=O)(=O)O`, the growth inhibition is 14.6% in assay [1]; 8.85% in assay [2]; 2.3% in assay [3]; -12.2% in assay [4]; 1.7% in assay [5]; 1.75% in assay [6].

Turning to `Cn1c2cc3ccccc3cc2nc2cc3c(cc21)c(Cl)c(=O)c1ccccc13`, the growth inhibition in assay [1] is 10%; in assay [2], -3%; in assay [3], 12.8%; in assay [4], 5.85%; in assay [5] it was -4.45%; in assay [6] it was -2.35%.

Turning to `N#C/C(=C/NC(=S)Nc1ccc(S(N)(=O)=O)cc1)C(N)=O`, the growth inhibition in assay [1] was -44.8%; in assay [2], -89%; in assay [3] it was -26.4%; in assay [4] it was -10.8%; in assay [5] it was -20.4%; in assay [6], -24.1%.
